Results: paper PMC9911399, “Two distinct binding modes provide the RNA-binding protein RbFox with extraordinary sequence specificity”
Residue numbers refer to the chain shown, from its start. The full ranking holds about 16,000 sequences; the median of “ka relative to ugcaugu” is about 0.0091, and the highest 2% start at about 0.032. The sample as a whole holds a higher share of the highest values than the screen did.

T1: RBFOX1 RRM (Homo sapiens, UniProt Q9NWB1 109-208)
T1 sequence: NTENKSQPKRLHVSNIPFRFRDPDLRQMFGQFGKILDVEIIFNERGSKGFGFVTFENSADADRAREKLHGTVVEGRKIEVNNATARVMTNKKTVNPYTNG

B1: CAUAACG (DNA:RNA)
RNA: GGGAGACCGGAAUUCAGAUUGUCCCAUAACGUUAAAUCCCGUCGUAGCCACCA
DNA 1: CAATCTGAATTCCGGTCTCCC
DNA 2: TGGTGGCTACGACGGGATT
B2: UGGGGGC (DNA:RNA)
RNA: GGGAGACCGGAAUUCAGAUUGUCCUGGGGGCUUAAAUCCCGUCGUAGCCACCA
DNA 1: CAATCTGAATTCCGGTCTCCC
DNA 2: TGGTGGCTACGACGGGATT
B3: UGUGGGC (DNA:RNA)
RNA: B2 RNA with G27U
DNA 1: CAATCTGAATTCCGGTCTCCC
DNA 2: TGGTGGCTACGACGGGATT
B4: UGGGCUG (DNA:RNA)
RNA: B2 RNA with G29C, G30U, C31G
DNA 1: CAATCTGAATTCCGGTCTCCC
DNA 2: TGGTGGCTACGACGGGATT
B5: CACUUGC (DNA:RNA)
RNA: B1 RNA with U27C, A28U, A29U, C30G, G31C
DNA 1: CAATCTGAATTCCGGTCTCCC
DNA 2: TGGTGGCTACGACGGGATT
B6: GCAUGCG (DNA:RNA)
RNA: B1 RNA with C25G, A26C, U27A, A28U, A29G
DNA 1: CAATCTGAATTCCGGTCTCCC
DNA 2: TGGTGGCTACGACGGGATT
B7: AUAUGCA (DNA:RNA)
RNA: B1 RNA with C25A, A26U, U27A, A28U, A29G, G31A
DNA 1: CAATCTGAATTCCGGTCTCCC
DNA 2: TGGTGGCTACGACGGGATT
B8: GGAUGCA (DNA:RNA)
RNA: B2 RNA with U25G, G27A, G28U, G30C, C31A
DNA 1: CAATCTGAATTCCGGTCTCCC
DNA 2: TGGTGGCTACGACGGGATT
B9: CCAUGCC (DNA:RNA)
RNA: B1 RNA with A26C, U27A, A28U, A29G, G31C
DNA 1: CAATCTGAATTCCGGTCTCCC
DNA 2: TGGTGGCTACGACGGGATT
B10: ACAUGCG (DNA:RNA)
RNA: B1 RNA with C25A, A26C, U27A, A28U, A29G
DNA 1: CAATCTGAATTCCGGTCTCCC
DNA 2: TGGTGGCTACGACGGGATT
B11: GCAUCCC (DNA:RNA)
RNA: B1 RNA with C25G, A26C, U27A, A28U, A29C, G31C
DNA 1: CAATCTGAATTCCGGTCTCCC
DNA 2: TGGTGGCTACGACGGGATT
B12: GGAUGCC (DNA:RNA)
RNA: B2 RNA with U25G, G27A, G28U, G30C
DNA 1: CAATCTGAATTCCGGTCTCCC
DNA 2: TGGTGGCTACGACGGGATT
B13: GUAUGCA (DNA:RNA)
RNA: B1 RNA with C25G, A26U, U27A, A28U, A29G, G31A
DNA 1: CAATCTGAATTCCGGTCTCCC
DNA 2: TGGTGGCTACGACGGGATT
B14: GCAUGCC (DNA:RNA)
RNA: B2 RNA with U25G, G26C, G27A, G28U, G30C
DNA 1: CAATCTGAATTCCGGTCTCCC
DNA 2: TGGTGGCTACGACGGGATT
B15: CGAUGCC (DNA:RNA)
RNA: B2 RNA with U25C, G27A, G28U, G30C
DNA 1: CAATCTGAATTCCGGTCTCCC
DNA 2: TGGTGGCTACGACGGGATT
B16: GGAUGCG (DNA:RNA)
RNA: B1 RNA with C25G, A26G, U27A, A28U, A29G
DNA 1: CAATCTGAATTCCGGTCTCCC
DNA 2: TGGTGGCTACGACGGGATT
B17: GUAUGCC (DNA:RNA)
RNA: B2 RNA with U25G, G26U, G27A, G28U, G30C
DNA 1: CAATCTGAATTCCGGTCTCCC
DNA 2: TGGTGGCTACGACGGGATT
B18: AGGAUUU (DNA:RNA)
RNA: B2 RNA with U25A, G28A, G29U, G30U, C31U
DNA 1: CAATCTGAATTCCGGTCTCCC
DNA 2: TGGTGGCTACGACGGGATT
B19: CUUUGGG (DNA:RNA)
RNA: B1 RNA with A26U, A28U, A29G, C30G
DNA 1: CAATCTGAATTCCGGTCTCCC
DNA 2: TGGTGGCTACGACGGGATT
B20: GAACCCA (DNA:RNA)
RNA: B1 RNA with C25G, U27A, A28C, A29C, G31A
DNA 1: CAATCTGAATTCCGGTCTCCC
DNA 2: TGGTGGCTACGACGGGATT
B21: UUAGAUC (DNA:RNA)
RNA: B2 RNA with G26U, G27A, G29A, G30U
DNA 1: CAATCTGAATTCCGGTCTCCC
DNA 2: TGGTGGCTACGACGGGATT
B22: GGCGUGC (DNA:RNA)
RNA: B2 RNA with U25G, G27C, G29U
DNA 1: CAATCTGAATTCCGGTCTCCC
DNA 2: TGGTGGCTACGACGGGATT
B23: CUCGUCC (DNA:RNA)
RNA: B1 RNA with A26U, U27C, A28G, A29U, G31C
DNA 1: CAATCTGAATTCCGGTCTCCC
DNA 2: TGGTGGCTACGACGGGATT
B24: CCAUCUC (DNA:RNA)
RNA: B1 RNA with A26C, U27A, A28U, A29C, C30U, G31C
DNA 1: CAATCTGAATTCCGGTCTCCC
DNA 2: TGGTGGCTACGACGGGATT
B25: GCAUGCA (DNA:RNA)
RNA: B1 RNA with C25G, A26C, U27A, A28U, A29G, G31A
DNA 1: CAATCTGAATTCCGGTCTCCC
DNA 2: TGGTGGCTACGACGGGATT
B26: CGCAUCG (DNA:RNA)
RNA: B1 RNA with A26G, U27C, A29U
DNA 1: CAATCTGAATTCCGGTCTCCC
DNA 2: TGGTGGCTACGACGGGATT
B27: GUCCGCA (DNA:RNA)
RNA: B1 RNA with C25G, A26U, U27C, A28C, A29G, G31A
DNA 1: CAATCTGAATTCCGGTCTCCC
DNA 2: TGGTGGCTACGACGGGATT
B28: GCAUUAA (DNA:RNA)
RNA: GGGAGACCGGAAUUCAGAUUGUCCGCAUUAAUUAAAUCCCGUCGUAGCCACCA
DNA 1: CAATCTGAATTCCGGTCTCCC
DNA 2: TGGTGGCTACGACGGGATT
B29: GCAUCCG (DNA:RNA)
RNA: B28 RNA with U29C, A30C, A31G
DNA 1: CAATCTGAATTCCGGTCTCCC
DNA 2: TGGTGGCTACGACGGGATT
B30: GCAUCAG (DNA:RNA)
RNA: B28 RNA with U29C, A31G
DNA 1: CAATCTGAATTCCGGTCTCCC
DNA 2: TGGTGGCTACGACGGGATT
B31: UCCGAUU (DNA:RNA)
RNA: B2 RNA with G26C, G27C, G29A, G30U, C31U
DNA 1: CAATCTGAATTCCGGTCTCCC
DNA 2: TGGTGGCTACGACGGGATT

These binders were tested against T1, RBFOX1 RRM (assay: EMSA; HiTS-Eq, 1 nM pool, 10 min; buffer printed only for the single-RNA assays: 10 mM Tris pH 7.5, 150 mM NaCl, 3.4 mM EDTA, 0.001% NP-40, 30 C). Details: tags: His6 N-terminal (pET28a); label: 5' 32P.
Summary of the method: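 Relative association constants, normalised to the cognate motif, were derived by comparing read counts of each RNA species with those of the control reaction. The RNA sequenced was the free fraction, separated by 8% native PAGE after a 10 min equilibration in 50 µL of 1 nM 5′-radiolabelled RNA (7 randomized nucleotides) with increasing concentrations of purified wild-type or mutant RbFox RRM.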

Binder	binding signal
B1	0.00316 KA relative to UGCAUGU
B2	0.014 KA relative to UGCAUGU
B3	0.0102 KA relative to UGCAUGU
B4	0.039 KA relative to UGCAUGU
B5	0.00965 KA relative to UGCAUGU
B6	0.916 KA relative to UGCAUGU
B7	0.0145 KA relative to UGCAUGU
B8	0.0274 KA relative to UGCAUGU
B9	0.00772 KA relative to UGCAUGU
B10	0.00768 KA relative to UGCAUGU
B11	0.0182 KA relative to UGCAUGU
B12	0.0339 KA relative to UGCAUGU
B13	0.0319 KA relative to UGCAUGU
B14	0.829 KA relative to UGCAUGU
B15	0.012 KA relative to UGCAUGU
B16	0.0222 KA relative to UGCAUGU

Binder	binding signal
B17	0.0139 KA relative to UGCAUGU
B18	0.0177 KA relative to UGCAUGU
B19	0.00295 KA relative to UGCAUGU
B20	0.00229 KA relative to UGCAUGU
B21	0.0111 KA relative to UGCAUGU
B22	0.0292 KA relative to UGCAUGU
B23	0.00629 KA relative to UGCAUGU
B24	0.00486 KA relative to UGCAUGU
B25	0.751 KA relative to UGCAUGU
B26	0.017 KA relative to UGCAUGU
B27	0.0155 KA relative to UGCAUGU
B28	0.00489 KA relative to UGCAUGU
B29	0.0325 KA relative to UGCAUGU
B30	0.0121 KA relative to UGCAUGU
B31	0.00941 KA relative to UGCAUGU
